Measured values published in the supplement of paper PMC10338343.
± gives the standard deviation.

Legend:
[1] = test system: MILI (PIWIL2) piRISC loaded with L1MC piRNA (26 nt); assay: pre-steady-state target cleavage rate (min^-1); guide: L1MC piRNA 5'p-UAACUAAAUACUAUGCAAGCUGUAGG; higher = faster piRNA-guided slicing of the target
Method in brief: (§1)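 The pre-steady-state cleavage rate came from a burst-and-steady-state fit to pooled data from three Cleave-'n-Seq trials, in which uncleaved targets were sequenced and normalised to depth and to weakly complementary targets. Each reaction held 0.1 nM transcribed, DNA-blocked target RNA library and 1 nM active affinity-purified piRISC carrying one synthetic guide, with or without 500 nM GTSF1 partner protein, in HEPES–potassium acetate buffer at 33 °C for 0–8 or 0–960 min. k3 was capped at 0.0001 min^-1.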

[2] = test system: EfPiwi piRISC loaded with L1MC piRNA (26 nt); assay: pre-steady-state target cleavage rate (min^-1); auxiliary factor: 500 nM Ephydatia muelleri Gtsf1; guide: L1MC piRNA 5'p-UAACUAAAUACUAUGCAAGCUGUAGG; MIWI and MILI are mouse PIWI proteins and EfPiwi is from a freshwater sponge; tags in brackets are library labels; higher = faster piRNA-guided slicing of the target
Method in brief: as §1

[3] = auxiliary factor: 500 nM mouse GTSF1
[4] = auxiliary factor: none (no GTSF1)

Sequence	pre-steady-state target cleavage rate [1, 3]	pre-steady-state target cleavage rate [2]	pre-steady-state target cleavage rate [1, 4]
UCCUGGUACAGCUUGCAUAGUAAUAAGUUA	0.204 ± 0.033	0.00546 ± 0.0031	–
UCCUCCUACAGCUUGCAUAGUAUUAAGAAA	0.159 ± 0.036	0.0051 ± 0.0031	–
UCCUGGUACAGCUUGCAUACUAUUUAGUAA	0.0573 ± 0.023	0.00327 ± 0.0023	–
UCCUCCUACAGCUUGCAUAGUUUUUUCAAA	0.0513 ± 0.014	0.00481 ± 0.0034	–
UCCUGCUACAGCUUGCAUAGUAUAAUCAAA	0.0335 ± 0.013	0.00391 ± 0.0037	–
UCCUGCUACUCCUUGCAUAGUAUUUACAAA	0.0669 ± 0.016	0.00249 ± 0.0023	–
UCCUGGUACAGCUUGCAUAGAAUUAAGUUA	0.0989 ± 0.03	0.00454 ± 0.0027	–
UCCUGGAUGAGCUUGCAUAGUAUUUACAUA	0.0149 ± 0.0065	0.00323 ± 0.0028	–
UCCUCCUACAGCUUGCAUAGUAUUUUGAUA	0.112 ± 0.024	0.0044 ± 0.0029	–
UCCUCCUACAGCUUGCAUAGUUUUUAGAUA	0.0768 ± 0.022	0.00341 ± 0.0022	–
UCCUCCUACAGCAAGCAUAGUAUUUAGAAA	0.217 ± 0.035	0.00443 ± 0.0036	–
UCCUCCUACUGCUUGCAUAGUAUUUAGUAA	0.126 ± 0.017	0.00527 ± 0.0023	–
UCCUGCUACAGCUUGCAUAGUAUUUACAAA	0.153 ± 0.039	0.00255 ± 0.0022	–
UCCUGGUACAGCUUGCAUAGUAUUAACUUA	0.0223 ± 0.0097	0.0032 ± 0.0024	–
UCCUGCUACAGCUUGCAUAGUAUAUACAAA	0.0701 ± 0.019	0.00238 ± 0.0022	–
UCCUGGAUGAGCUUGCAUACUAUUUAGUAA	0.00877 ± 0.0036	0.00227 ± 0.0018	–
UCCUGGUUCAGCUUGCAUAGUAUUUAGAUA	0.106 ± 0.022	0.00378 ± 0.002	–
UCCUGGAACAGCUUGCAUAGUAUAAAGAAA	0.0192 ± 0.0088	0.00217 ± 0.0021	–
UCCUCGAUCAGCUUGCAUAGUAUUUAGAAA	0.115 ± 0.02	0.00579 ± 0.0018	–
UCCUCCAUCAGCUUGCAUAGUAUUUACAAA	0.0667 ± 0.017	0.00282 ± 0.0024	–

Sequence	pre-steady-state target cleavage rate [1, 3]	pre-steady-state target cleavage rate [2]	pre-steady-state target cleavage rate [1, 4]
UCCUCCUACACGUUGCAUAGUAUUUAGAAA	0.161 ± 0.029	0.00396 ± 0.003	–
UCCUCCUACUCCUUGCAUAGUAUUUAGAAA	0.0907 ± 0.021	0.00457 ± 0.0022	–
UCCUGGAUGUCGAACCAUAGUAUUUAGGUA	–	< 0.0001	< 0.0001
UCCUGGUACACCUUGCAUAGUAUUUAGAAA	0.13 ± 0.043	0.0037 ± 0.0035	–
UCCUCCUACAGCUAGCAUAGUAUUUACUUA	0.15 ± 0.022	0.00296 ± 0.0027	–
UCCUCCUACAGCUUGCAAAGUAUUAAGUUA	0.0872 ± 0.014	0.00696 ± 0.0033	–
UCCUGCUACAUGCUUGCAUAGUAUUUAGUUA	0.0998 ± 0.021	0.00438 ± 0.002	–
UCCUGGAUGUCCUUGCAUAGUAUUUAGUCUA	0.0325 ± 0.01	0.00301 ± 0.0024	–
UCCUCCUACAGCUUGCAUAGUAAUUACAAA	0.18 ± 0.039	0.00353 ± 0.0025	–
UCCUGGAACAGGUUGCAUAGUAUUUAGAUA	0.136 ± 0.025	0.00362 ± 0.0019	–
UCCUCCUACAGCUUGCAUAGUUUAUAGUUA	0.0469 ± 0.011	0.00613 ± 0.0033	–
UCCUCCUACAGCUUGCAUUGUAUUAAGUUA	0.132 ± 0.023	0.00681 ± 0.0032	–
UCCUGCUACUGCUUGCAUAGUAUAUAGUUA	0.121 ± 0.018	0.00619 ± 0.0031	–
UCCUCCUACAGGUUGCAUAGUAUUUACAAA	0.052 ± 0.014	0.00321 ± 0.0024	–
UCCUGCUUCAGCUUCCAUAGUAUUUAGUUA	0.0549 ± 0.018	0.00322 ± 0.0013	–
UCCUGGAACAGCUUGCAUACUAUUAAGUUA	0.0333 ± 0.012	0.00246 ± 0.0024	–
UCCUCCUACAGCUUGCAUAGUAAUUACUUA	0.0937 ± 0.025	0.005 ± 0.0027	–
UCCUGCUACAGCUUGCAUACGUAUUUAGUUA	0.00697 ± 0.0042	0.00225 ± 0.0022	–
UCCUCCUACAGCUUGCAAACUAUUUAGUUA	0.0393 ± 0.0078	0.00937 ± 0.0039	–
UCCUGGAACAGCUUGCAUAGUUUUUAGAAA	0.0191 ± 0.007	0.00413 ± 0.0021	–

Sequence	pre-steady-state target cleavage rate [1, 3]	pre-steady-state target cleavage rate [2]	pre-steady-state target cleavage rate [1, 4]
UCCUGGUACAGCUUGCAUAGUAAUUAGAUA	–	0.00477 ± 0.0031	0.00338 ± 0.0033
UCCUGGAUCAGCUUGCAAUAGUAUUUAGUUA	0.00703 ± 0.0039	0.0153 ± 0.0038	–
UCCUGGUACAGCUUGCAAAGUAUUUUCAAA	0.0283 ± 0.012	0.00424 ± 0.0036	–
UCCUGGUACAGCUUGCAUUGUAUUUUGUUA	0.0604 ± 0.018	0.00266 ± 0.0026	–
UCCUCCUACAGCUUGCAAUCUAUUUAGUUA	0.0266 ± 0.0058	0.00376 ± 0.0036	–
UCCUGGAUGUGCUUGCAUAGUAUUUAGCUUA	0.113 ± 0.028	0.00517 ± 0.003	–
UCCUGGUACAGCUUGCACUAGUAUUUAGUUA	0.109 ± 0.027	0.00323 ± 0.0029	–
UCCUGCUACAGCUUGCAUUGUAUUUAGAUA	0.106 ± 0.017	0.00283 ± 0.0018	–
UCCUGGAACAGCUUGCAUAGUAUAAUGUUA	0.0834 ± 0.018	0.00416 ± 0.0026	–
UCCUGGAUGAGCUUGCAUAGUAAUUAGUAA	0.219 ± 0.042	0.00197 ± 0.0019	–
UCCUCCUACAGCUUGCAUAGUAUUAUCUAA	0.187 ± 0.045	0.00413 ± 0.0033	–
UCCUCCUACAGCUUGCAUAUUAUUUAGUUA	0.0824 ± 0.011	0.0783 ± 0.025	–
UCCUGCUACAGCUUCCAUAGUAUUUAGUAA	0.0172 ± 0.0082	0.00255 ± 0.0016	–
UCCUCCUACAGCUUGCAUUGUAUUUACAAA	0.0269 ± 0.0098	0.00314 ± 0.003	–
UCCUGCUACACCUUGCAUAGUAUUAAGUUA	0.178 ± 0.034	0.00618 ± 0.0036	–
UCCUGGAUGUGCUUGCAUAGCAUUUAGUUA	0.0436 ± 0.012	0.00505 ± 0.0018	–
UCCUGGAACAGCUUGCAUAGUUUUUUGUUA	0.0493 ± 0.014	0.00325 ± 0.0013	–
UCCUGGAUGUGCUUGCAUAGUAUUUAGAUUA	0.0647 ± 0.016	0.00327 ± 0.0022	–
UCCUCCUACAGGUUGCAUAGUAUUUAGAAA	0.12 ± 0.023	0.00461 ± 0.0014	–
UCCUGCUACAGCUUGCAUAGAUUUAGUUA	0.00937 ± 0.0054	0.00286 ± 0.0015	–
